Data taken from PubChem BioAssay AID1159580 (chemical genetic matrix, 2015).
About 2,000 (36%) of roughly 5,500 compounds were called active. Inconclusive results (about 18%) are left out. Rule as the data show it: active = normalized growth mostly below about 0.91 (no sharp cut-off); inconclusive = no clear call, values can overlap the other calls; inactive = mostly above about 0.92. Some of the results follow.

Test: chemical genetic growth profiling, strain panel (AID 1159580);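 also: tested at 20 µM; growth read once vehicle control cultures reached saturation at 30 °C; 1 = growth at the plate median or of vehicle wells; lower values mean less growth of the strain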
Conditions: S. cerevisiae deletion strains, growth OD

Measured: normalized growth

NC(N)=NOCC[C@H](N)C(=O)O
inactive: locus YAL013W, strain DEP1, active compounds read low 0.991 | locus YAL021C, strain ccr4, active compounds read low 1.01 | locus YAL026C, strain drs2, active compounds read low 1.01 | locus YAL030W, strain snc1, active compounds read low 1 | locus YBL061C, strain skt5, active compounds read low 1.02 | locus YBR009C, strain hhf1, active compounds read low 1.01 | locus YBR021W, strain FUR4, active compounds read low 1 | locus YBR023C, strain chs3, active compounds read low 1.02 | locus YBR171W, strain sec66, active compounds read low 1.02 | locus YBR229C, strain ROT2, active compounds read low 0.993 | locus YBR231C, strain swc5, active compounds read low 1.02 | locus YBR279W, strain paf1, active compounds read low 1.01 | locus YCL011C, strain gbp2, active compounds read low 1.03 | locus YCL016C, strain dcc1, active compounds read low 1.01 | locus YCL029C, strain bik1, active compounds read low 0.983 | locus YCL061C, strain MRC1, active compounds read low 1.01 | locus YCL069W, strain vba3, active compounds read low 1.01 | locus YCR088W, strain abp1, active compounds read low 1.01 | locus YDL005C, strain med2, active compounds read low 1.01 | locus YDL035C, strain GPR1, active compounds read low 0.985 | locus YDL040C, strain nat1, active compounds read low 1.01 | locus YDL074C, strain BRE1, active compounds read low 1.02 | locus YDL101C, strain DUN1, active compounds read low 0.99 | locus YDL134C, strain PPH21, active compounds read low 0.999 | locus YDL185W, strain tfp1, active compounds read low 0.975 | locus YDL192W, strain arf1, active compounds read low 0.983 | locus YDR001C, strain nth1, active compounds read low 1.01 | locus YDR069C, strain doa4, active compounds read low 1.02 | locus YDR101C, strain arx1, active compounds read low 1.01 | locus YDR137W, strain rgp1, active compounds read low 1.01 | locus YDR150W, strain NUM1, active compounds read low 0.984 | locus YDR159W, strain sac3, active compounds read low 1.01 | locus YDR162C, strain NBP2, active compounds read low 1.02 | locus YDR195W, strain ref2 0.996 | locus YDR297W, strain sur2, active compounds read low 1.01 | locus YDR318W, strain mcm21, active compounds read low 0.983 | locus YDR334W, strain swr1, active compounds read low 1.02 | locus YDR335W, strain msn5, active compounds read low 1.01 | locus YDR388W, active compounds read low 0.999 | locus YDR392W, strain spt3, active compounds read low 1.01 | locus YDR502C, strain sam2, active compounds read low 0.995 | locus YEL003W, strain gim4, active compounds read low 1.02 | locus YEL037C, strain rad23, active compounds read low 1.01 | locus YEL061C, strain CIN8 (second series), active compounds read low 1.02 | locus YEL061C, strain CIN8, active compounds read low 0.992 | locus YER015W, strain faa2, active compounds read low 1.01 | locus YER016W, strain bim1, active compounds read low 1.01 | locus YER110C, active compounds read low 0.984 | locus YER111C, strain swi4, active compounds read low 1.01 | locus YER155C, strain BEM2 (second series), active compounds read low 1.01 | locus YER155C, strain BEM2, active compounds read low 0.978 | locus YER167W, strain BCK2, active compounds read low 0.978 | locus YFR010W, strain ubp6, active compounds read low 1.01 | locus YGL078C, strain dbp3, active compounds read low 0.994 | locus YGL086W, strain mad1, active compounds read low 0.978 | locus YGL167C, strain pmr1, active compounds read low 1.01 | locus YGL173C, strain kem1, active compounds read low 1 | locus YGL227W, strain vid30, active compounds read low 1.02 | locus YGL240W, strain doc1, active compounds read low 1.02 | locus YGL248W, strain PDE1, active compounds read low 0.994 | locus YGL253W, strain hxk2, active compounds read low 1.01 | locus YGR078C, strain PAC10, active compounds read low 1.04 | locus YGR135W, strain pre9, active compounds read low 1.03 | locus YGR229C, strain SMI1, active compounds read low 1.02 | locus YGR252W, strain gcn5, active compounds read low 1.01 | locus YHR013C, strain ard1, active compounds read low 1.04 | locus YHR027C, strain rpn1, active compounds read low 1 | locus YHR030C, strain SLT2, active compounds read low 0.978 | locus YHR079C, strain IRE1 (second series), active compounds read low 0.985 | locus YHR094C, strain hxt1, active compounds read low 0.988 | locus YHR129C, strain ARP1, active compounds read low 0.991 | locus YHR142W, strain chs7, active compounds read low 1.03 | locus YHR200W, strain rpn10, active compounds read low 0.986 | locus YIL066C, strain RNR3, active compounds read low 0.979 | locus YIL073C, strain SPO22, active compounds read low 0.915 | locus YIL125W, strain kgd1, active compounds read low 0.992 | locus YIR030C, strain dcg1, active compounds read low 0.98 | locus YJL092W, strain hpr5, active compounds read low 1.01 | locus YJL095W, strain BCK1 (second series), active compounds read low 1.02 | locus YJL095W, strain BCK1, active compounds read low 1.04 | locus YJL115W, strain asf1, active compounds read low 1.01 | locus YJL129C, strain trk1, active compounds read low 1.03 | locus YJL134W, strain LCB3, active compounds read low 0.987 | locus YJL154C, strain vps35, active compounds read low 1.01 | locus YJL164C, strain tpk1, active compounds read low 1.01 | locus YJL166W, strain qcr8, active compounds read low 1.02 | locus YJL168C, strain set2, active compounds read low 0.988 | locus YJL187C, strain SWE1 (second series), active compounds read low 1.01
